Source: PubChem (National Center for Advancing Translational Sciences (NCATS))
In the library only some 19% were active in any assay of this set; here they are far more common.
IL-1B inflam inh: inflammasome signaling inhibition, IL-1 beta readout. THP-1 LPS/ATP IL-1B secretion, AlphaLISA, 16 h; active compounds read low. activity change, % at 57.5 µM. hit rate 4.7% among 360,000. AID 743279; in the data active = activity change below about -50%; inconclusive = mostly about -30% to -49%
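THP-1 cells pretreated 1 hr with compounds (up to 57.5 uM final), then stimulated with LPS (250 ng/mL final) plus ATP (1.25 mM final); secreted IL-1B measured by AlphaLISA after 16 hr, decreased signal indicating inhibition.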
HT1080NT lethal: kills 2HG-producing HT-1080-NT fibrosarcoma cells; hit rate 1.6% among 360,000; Potency, µM (highest dose often 46.1 µM), for the others: top-dose activity, negative = less viability, most hits filed as cytotoxic; HT-1080-NT fibrosarcoma viability, CellTiter-Glo ATP luminescence, 48 h;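 note: NT is the 2HG producing partner of a matched IDH1 knockdown line; potency is the fitted concentration of half-maximal effect; 0% = DMSO-treated cells and -100% = media-only wells without cells; nearly all actives have a fitted effect of over 55% in size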
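HT-1080-NT fibrosarcoma cells (2HG-overproducing), 750 cells/well in RPMI with 5% FBS, dosed after 2 h and incubated 48 h at 37C. CellTiter-Glo luminescence normalized to DMSO and no-cell wells; concentration-response curves fitted and classed.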
HT1080 IDH1KD tx: toxicity to HT-1080 IDH1 knockdown cells (counter line); Potency, µM (top dose mostly 46.1 µM), for the others: at the top dose activity, negative = toxicity, actives largely listed as cytotoxic; hit rate 2% among 360,000; HT-1080 IDH1 knockdown viability, ATP luminescence, 48 h;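 note: potency is the fitted concentration of half-maximal effect; 0% = DMSO wells and -100% = cell-free medium wells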
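Knockdown cells (IDH1KD HT-1080) received compounds 2 h after plating at 750 cells/well and were kept 48 h at 37 °C in 5% FBS RPMI. A CellTiter-Glo luminescence read gave % activity for curve fitting.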
TDP1 cell CPT: DT40-hTDP1 cell growth loss with CPT. chicken DT40 Tdp1-/-;hTDP1 cells + 20 nM CPT, ATP luminescence, 48 h. Potency, µM (top dose mostly 46.2 µM), for the others: top-dose activity change, negative = growth inhibition, most hits filed as inhibitors. hit rate 12% among 420,000; note: potency is the fitted concentration of half-maximal effect; nearly all actives have a fitted effect of over 55% in size
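Cell growth measured by CellTiter-Glo luminescence after a minimum 48 h, 37 C compound exposure with 20 nM CPT in Tdp1-knockout DT40 cells stably expressing hTDP1, seeded 400/well; qHTS titration format.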
DT40 TDP1 no CPT: qHTS for Inhibitors of human tyrosyl-DNA phosphodiesterase 1 (TDP1): qHTS in cells in absence of CPT | DT40 Tdp1-/- hTDP1 cells, no CPT, ATP luminescence, 48 h | Potency, µM (highest dose often 46.2 µM), for the others: top-dose activity change, negative = growth inhibition, hits mostly inhibitors | hit rate 15% among 420,000; note: potency is the fitted concentration of half-maximal effect; nearly all actives have a fitted effect of over 55% in size
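Compound effects on proliferation are scored in DT40 Tdp1-/-;hTDP1 cells in the absence of CPT. ATP levels (CellTiter-Glo luminescence) are recorded after a ≥48 hr, 37 °C incubation.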
An asterisk follows results filed as active; ? = inconclusive; · = no result given; [ ] = remark or other dose. Unless noted, calls come from the whole dose curve; as a rule, active = well fitted curve in the direction sought with a large enough effect; inconclusive = small, poorly fitted or top-dose-only effect, or another doubt; inactive = no such curve, though single readings can be large; an effect the other way counts as inactive or inconclusive. Unless noted, % is set by controls: 0 for no effect and ±100 for the full control effect.

SMILES	IL-1B inflam inh	HT1080NT lethal	HT1080 IDH1KD tx	TDP1 cell CPT	DT40 TDP1 no CPT
COc1ccccc1NC(=O)COc1ccc(C(F)(F)F)cc1[N+](=O)[O-]	3	-2%	-17%	?	18µM*
CC(=O)Nc1ccc(NC(=O)CCc2ccc(C)o2)cc1	-7	12%	0%	-2%	2%
COc1ccc(C(=O)Nc2ccc(-c3nc4ccccc4s3)c(Cl)c2)cc1Cl	·	·	·	-22%	-13%
COc1ccc(/C=N/NC(=O)c2c(C)nc3ccc(Br)cn23)cc1OC	46	?	4.6µM*	8.2µM*	7.3µM*
CCNC(=S)N(CCc1c(C)[nH]c2ccc(C)cc12)Cc1cccnc1	-1	-3%	-2%	?	29µM*
CC1CCN(C(=O)Cn2cc(SCC(=O)Nc3ccccc3C(F)(F)F)c3ccccc32)CC1	·	·	·	?	21µM*
NC(=O)CSc1ncnc2c1nnn2Cc1ccc(F)cc1	-96*	-15%	?	2%	?
Cc1ccc(NC(=O)CSC2=Nc3ccccc3C3CC=NN23)c(C)c1 (configuration not stated)	11	9%	-3%	21µM*	21µM*
Cc1ccc(NC(=O)c2cccc(NC(=O)N3CCSc4ncccc43)c2)cc1F	·	·	·	-19%	-25%
O=C1c2ccccc2-c2onc3ccc(Oc4ccccc4)c1c23	-25	-13%	4.1µM*	3.3µM*	2.6µM*
CCOC(=O)c1ccccc1NC(=O)Cn1c(=O)n(-c2cccc(C)c2)c(=O)c2c1c1cc(C)ccc1n2C	·	·	·	7%	5%
CCCc1nc(SCc2cccnc2)c2c(=O)n(C)c(=O)n(C)c2n1	57	-2%	-3%	?	16µM*
CCCCCCOc1ccc(/C=C/C(=O)Nc2sc3c(c2C(=O)OC)CCC3)cc1OC	·	·	·	7.3µM*	4.1µM*
CCOC(=O)C1=C(CN(C)Cc2ccccc2)NC(=O)NC1c1ccc(OC(C)C)cc1 (configuration not stated)	·	·	·	16µM*	16µM*
COC(=O)/C=C/c1sc2nc(C)cc(C)c2c1N=CN(C)C	28	-7%	1%	-21%	-11%
CCN(C(=O)CSc1nc(-c2ccc(C(C)C)cc2)no1)c1ccccc1	·	·	·	15µM*	?
CCOc1ccc(CC2S/C(=N/c3ccccn3)NC2=O)cc1 (configuration not stated)	37	?	?	-20%	?
Cc1ccc(/C=C/C(=O)Nc2ccc3nc(N4CCC(C)CC4)cc(C)c3c2)cc1	·	·	·	5.8µM*	3.7µM*
CC(=O)OC[C@H]1O[C@@](COC(C)=O)(O[C@H]2O[C@H](COC(C)=O)[C@@H](OC(C)=O)[C@H](OC(C)=O)[C@H]2OC(C)=O)[C@@H](OC(C)=O)[C@@H]1OC(C)=O	·	·	·	4%	-6%
CNC[C@H]1Oc2c(NC(=O)c3ccc(-c4nccs4)cc3)cccc2C(=O)N([C@@H](C)CO)C[C@@H]1C	-4	-1%	9%	10%	6%
CN1CCCC(CN(C)C(=O)c2cnn(-c3nccc(-c4ccccc4C(F)(F)F)n3)c2C2CC2)C1 (configuration not stated)	·	·	·	16%[9.04 µM]	-26%
CN1C(=O)NC(c2ccccc2[N+](=O)[O-])C2=C1CCCC2=O (configuration not stated)	17	2%	0%	1%	14%
CCC(C(=O)c1ccccc1)N(C(=O)c1ccccc1Cl)N1C(=O)C2C3C=CC(C3)C2C1=O (configuration not stated)	10	-1%	1%	-18%	?
Cc1ccc(F)cc1C(=O)N1CCCCC1c1cc(C(=O)NC(C)C)no1 (configuration not stated)	-56*	8%	1%	-1%	-27%
COc1cc2ccccc2cc1C(=O)Nc1ccc(Cc2ccncc2)cc1	-72*	-30%	?	18µM*	26µM*
SMILES	IL-1B inflam inh	HT1080NT lethal	HT1080 IDH1KD tx	TDP1 cell CPT	DT40 TDP1 no CPT
CCOC(=O)CC1(CC)Oc2ccccc2N1S(=O)(=O)c1ccc(C)cc1 (configuration not stated)	1	?	?	23µM*	?
O=C(c1ccco1)N1CCC2(CCN(Cc3ccncc3)CC2)CC1	·	·	·	-4%	-11%
Cc1ccc(C)c(S(=O)(=O)Nc2ccc(C(=O)NCCCN(C)C)cc2)c1	-11	0%	7%	8%	?
CC1CCCCN1C(=O)c1ccc2c(c1)N(Cc1cccc(Cl)c1)C(=O)c1ccccc1S2=O (configuration not stated)	·	·	·	?	21µM*
CC(=O)C1C(C)CC2C3CCC4CC(=O)CCC4(C)C3CCC21C (configuration not stated)	11	3%	0%	?	21µM*
COCCNc1nc(NCc2ccc(C(C)C)cc2)c2sccc2n1	-15	13µM*	18µM*	12µM*	12µM*
Cc1cc[n+](CC(=O)c2cccc([N+](=O)[O-])c2)c2ccccc12	-2	-4%	-19%	8%	-25%
Cc1cccc(C)c1NC(=O)CCCN1C(=O)CCn2nc(-c3cn(C)c4ccccc34)cc21	·	·	·	?	13µM*
O=C(CCSc1nc2ccccc2o1)N1CCOCC1	4	-10%	1%	-3%	-18%
COc1ccc(Nc2nc(-c3c(C)nc4ncccn34)cs2)cc1	-61*	0.013µM*	0.0073µM*	0.0092µM*	0.0073µM*
CCc1nc2c(OCc3ccccc3OC)cccn2c1N(C)C(=O)C(C)C	35	2%	2%	?	?
O=C(C1CCC(CNS(=O)(=O)c2ccc(Br)s2)CC1)N1CCN(c2ccccc2)CC1 (configuration not stated)	·	·	·	4.6µM*	?
Cc1ccc(S(=O)(=O)Nc2ccc(OCC(=O)N3CCOCC3)cc2)c(C)c1NS(C)(=O)=O	-1	1%	0%	-1%	-6%
OCCN1CCN(CCOc2ccccc2-c2ccccc2)CC1	-26	-14%	-15%	?	?
CCOc1nc(Nc2ccc(OC)c(Cl)c2)nc(OCC)n1	-3	4%	-4%	18µM*	?
COc1ccc(NC(=O)c2ccc3c(=O)n(-c4ccc(OC)cc4OC)c(=S)[nH]c3c2)c(OC)c1	-11	0%	-4%	23µM*	21µM*
CCc1nn(CC(=O)NCc2ccc(C)cc2)c(=O)c2cc3occc3n12	·	·	·	-3%	-23%
OCCN1CCN(CCCN2c3ccccc3CCc3ccccc32)CC1	-26	-9%	-10%	?	?
CC(=O)N(Nc1ccccc1)c1ccccc1	0	16%	23%	2%	-2%
